The whole screen tested about 110,000 compounds, of which about 190 (0.17%) were called active. Cut-off read from the data, not from the text of the source: active = inhibition above about 50%; inactive = the rest. Shown is part of a subset that was picked to be rich in actives. Measured potencies and affinities stand elsewhere.

The target in this experiment is Dual specificity protein phosphatase 6 (Rattus norvegicus) (UniProt Q64346). Description: inhibition of rat DUSP6 enzyme activity – biochemical, in vitro, primary screen (AID 425).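 Note: plate controls were vehicle for no effect and reference inhibitor for full effect.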 To be noted: recombinant MKP-3 phosphatase activity, fluorescence; at 20 µM; stronger effect = higher value.
Dual specificity protein phosphatase 6 (Rattus norvegicus), sequence (Q64346 whole entry, looked up): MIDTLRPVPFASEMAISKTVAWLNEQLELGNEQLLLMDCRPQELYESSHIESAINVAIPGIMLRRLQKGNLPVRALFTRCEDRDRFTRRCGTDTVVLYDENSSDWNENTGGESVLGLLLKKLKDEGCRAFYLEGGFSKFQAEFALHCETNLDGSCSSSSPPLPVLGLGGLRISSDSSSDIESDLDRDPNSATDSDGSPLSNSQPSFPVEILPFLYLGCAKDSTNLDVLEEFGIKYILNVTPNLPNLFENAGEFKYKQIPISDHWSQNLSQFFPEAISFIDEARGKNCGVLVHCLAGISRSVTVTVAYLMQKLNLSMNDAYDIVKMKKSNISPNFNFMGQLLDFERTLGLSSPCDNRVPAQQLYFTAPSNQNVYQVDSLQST
As for `Cc1ccc(N2CC(C(=O)Nc3ccc(N(C)C)cc3)CC2=O)cc1` (stereo unspecified), the inhibition (commonly the change of the read-out against control, counted positive when it falls) was 2.6% (inactive).

On to `CCN(CC)C(=O)CSc1nc2cccnc2n1-c1ccccc1OC`, for which the inhibition is -6.6% (inactive).

In the case of `O=c1oc2cc(O)c([N+](=O)[O-])cc2cc1-c1csc(-c2cc3ccccc3oc2=O)n1`, the inhibition was 85.1% (active).

With `CCOc1cccc(=O)c2c(C)oc(C)c12`, the inhibition is 1.6% (inactive).

As for `O=C(NCC1CCCO1)c1cc2nc(-c3ccc([N+](=O)[O-])cc3)cc(C(F)(F)F)n2n1` (stereo unspecified), the inhibition was 95.8% (active).

On to `CCOc1cc(C=C2C(=O)c3ccccc3C2=O)ccc1OCc1ccc(Cl)cc1Cl`, for which the inhibition was 2% (inactive).

Regarding `CN(Cc1ccccc1)S(=O)(=O)c1ccc2[nH]c(=O)oc2c1`, the inhibition is -2.6% (inactive).

`O=C1NC(=O)/C(=C\c2ccccc2Cl)S1`: the inhibition was -2.9% (inactive).

Turning to `O=C1c2cccnc2-c2ncccc21`, the inhibition was 6.6% (inactive).

As for `COc1ccc(-n2c(C)cc(C)nc2=O)cc1`, the inhibition was -1.5% (inactive).

For the compound `Oc1ccc(/C=N/N=C/c2ccc(O)c(O)c2)cc1O`, the inhibition was 1.8% (inactive).

`CCn1c(/N=C/c2c(O)ccc3ccccc23)nc2ccccc21`: the inhibition is 78.4% (active).

For the compound `Cc1c(CCC(=O)O)c(=O)oc2cc(O)ccc12`, the inhibition is 2.4% (inactive).

Take `Cc1c(Cl)cccc1NC(=O)C(=O)NCc1ccc2c(c1)OCO2`: the inhibition is 0.1% (inactive).

For `O=C(NCC1CCCO1)c1cc2nc(-c3ccc(F)cc3)cc(C(F)(F)F)n2n1` (stereo unspecified), the inhibition was 2.8% (inactive).

Consider `O=C1NN(c2ccccc2)C(=O)/C1=C/c1ccc(Br)o1`, for which the inhibition is 75.8% (active).

For the compound `O=C(c1ccc(N2CCN(C(=O)c3ccccc3)CC2)cc1)c1cccc(F)c1`, the inhibition is 4.8% (inactive).

As to `O=C(Nc1ccc(Cl)c(Cl)c1)Nc1nnc(-c2ccccc2)s1`, the inhibition was -2.8% (inactive).

Turning to `CCOc1ccc(N2C(=O)/C(=C/c3ccc(I)o3)C(=O)NC2=S)cc1`, the inhibition is 107% (active).

On to `O=C(O)c1cccc(-c2ccc(/C=N/Nc3ccc([N+](=O)[O-])cn3)o2)c1`, for which the inhibition was 51.1% (active).

Turning to `Cc1ccc(S(=O)(=O)Nc2cc(Sc3ncn[nH]3)c(O)c3ccccc23)cc1`, the inhibition is 56% (active).

For `CCSc1nnc(Cn2c(=O)sc3ccccc32)n1C`, the inhibition is 0.4% (inactive).

For `Cc1ccc(S(=O)(=O)N(C)CCCC(=O)N2CCN(C=O)CC2)cc1`, the inhibition was -5.2% (inactive).

Turning to `O=[N+]([O-])c1ccc(C2Nc3c(cccc3[N+](=O)[O-])C3C=CCC32)cc1` (stereo unspecified), the inhibition is 5.4% (inactive).

As to `COc1ccc(S(=O)(=O)Nc2cc(C)c(O)c(S(=O)(=O)c3ccccc3)c2)cc1`, the inhibition is -2.6% (inactive).

Regarding `COCCOC(=O)C1=C(C)NC(=O)CC1c1cccc(Cl)c1` (stereo unspecified), the inhibition is 3.6% (inactive).

`Cc1ccc(C)n1-c1ccc(C(=O)O)c(O)c1`: the inhibition was 101% (active).

In the case of `COc1ccc(/C=C2/SC(=O)N(CC(=O)Nc3ccc(F)c(Cl)c3)C2=O)cc1OC`, the inhibition was 1.4% (inactive).

Regarding `CCn1c(/N=C/c2c[nH]c3ccccc23)nc2ccccc21`, the inhibition was -7.4% (inactive).

As for `O=C1CCCC2=C1C(c1ccc(Cl)cc1)Nc1ccccc1N2` (stereo unspecified), the inhibition is 0.4% (inactive).

`O=c1c2c3c(sc2n2c(=S)[nH]nc2n1-c1ccccc1)CCCCC3`: the inhibition was 1.2% (inactive).

Take `CC(C)(C)C(=O)/C=C(\N)c1ccccn1`: the inhibition was -3.7% (inactive).

With `CCOCCOC(=O)c1cccc(NC(=O)/C=C/c2ccc(Cl)cc2Cl)c1`, the inhibition was 3.2% (inactive).

On to `Nc1cc(S(=O)(=O)O)cc2cccc(S(=O)(=O)O)c12`, for which the inhibition is -2% (inactive).

Turning to `c1ccc(-c2noc(C34CC5CC(CC(C5)C3)C4)n2)nc1`, the inhibition was -5.1% (inactive).

As for `Cc1ccc(S(=O)(=O)/N=C2/C=C(Cl)C(=O)c3ccccc32)cc1`, the inhibition was 52.7% (active).

`O=C(Nc1cccc2c1CCCC2)c1ccco1`: the inhibition was -7% (inactive).

For `O=C(Nc1ccc(-c2nc3ccccc3[nH]2)cc1)c1ccc(Br)o1`, the inhibition was 8.1% (inactive).

Take `COc1ccc(CCCc2nnc(SCC(=O)Nc3ncc(C)s3)o2)cc1`: the inhibition was -9.2% (inactive).

Regarding `Cc1ccc(S(=O)(=O)Nc2cc(C)c(O)c(Sc3ncn[nH]3)c2)cc1`, the inhibition is 4.4% (inactive).

For the compound `COc1cc(/C=N/NC(=O)c2cccc([N+](=O)[O-])c2)cc(I)c1O`, the inhibition is -0.4% (inactive).

Take `Cc1cccc2cc(=O)[nH]c(C)c12`: the inhibition is 13.2% (inactive).

In the case of `CN(c1ccc(C(=O)N2CCCCC2)cc1)S(=O)(=O)c1ccccc1`, the inhibition is 2.4% (inactive).

Turning to `O=C1CC(c2ccccc2)CC2=C1C(c1cccnc1)Nc1ccc(C(=O)c3ccccc3)cc1N2` (stereo unspecified), the inhibition is 8.5% (inactive).

For the compound `O=C(COc1ccc(Cl)cc1)Nc1nc(-c2ccc(Cl)cc2)cs1`, the inhibition is 2.6% (inactive).

For `Cc1ccc(S(=O)(=O)/N=C2\C=C(n3cnc4ccccc43)C(=O)c3ccccc32)cc1`, the inhibition is 36.8% (inactive).

On to `CC(C)(C)c1cnnn1-c1ccc(NC(=O)c2ccc3c(c2)OCO3)cc1`, for which the inhibition was -6.9% (inactive).

For the compound `Cc1nc2ncccn2c1-c1csc(Nc2cccc(O)c2)n1`, the inhibition was 2.7% (inactive).

As to `O=C(Nc1ccc(-c2nc3ccccc3[nH]2)cc1)c1ccc(Cl)c(Cl)c1`, the inhibition was 51.8% (active).

Consider `COc1ccccc1CNC(=O)C(NC(=O)C1CCCCC1)C(C)C` (stereo unspecified), for which the inhibition is -3.5% (inactive).

Consider `Cn1c(O)c(/C=C2/C=CC=N2)c(=O)n(-c2ccccc2)c1=S`, for which the inhibition was 95.6% (active).

On to `O=C(COc1ccc(Cl)cc1)Nc1ncccn1`, for which the inhibition is -2.2% (inactive).

With `O=C(Nc1ncc(Cc2ccc(Cl)c(Cl)c2)s1)c1ccccc1Cl`, the inhibition was 3.9% (inactive).

On to `O=C(CCCCC(=O)NCc1cccs1)NCc1cccs1`, for which the inhibition is -5.6% (inactive).

`CCCCSc1nc(C)c(CC(=O)OC)c(=O)[nH]1`: the inhibition was -20.2% (inactive).

For the compound `O=C1C=Cc2ccccc2/C1=N/Oc1ccc2noc3c2c1C(=O)c1ccccc1-3`, the inhibition was 65.3% (active).

`O=C(NCCNc1ccc([N+](=O)[O-])cc1Cl)c1ccccc1Cl`: the inhibition was 1.6% (inactive).

As for `O=C(CN1C(=O)/C(=C/c2ccccc2)SC1=S)Nc1cccc(Br)c1`, the inhibition was 2.3% (inactive).

For `CC1=C(C(=O)Nc2cccc(C)c2)C(c2cc(Br)ccc2O)NC(=O)N1` (stereo unspecified), the inhibition was -0.3% (inactive).

Take `CCNc1nc(NS(=O)(=O)c2ccc(C)cc2)nc(SC)n1`: the inhibition was 0.7% (inactive).

In the case of `Cc1cc(N)ccc1-n1c(C)ccc1C`, the inhibition is -1.5% (inactive).

As to `O=C(Nc1ccc2nn(-c3ccccc3)nc2c1)c1cc(I)ccc1Cl`, the inhibition was 3.4% (inactive).

`COc1cc(/C=C2\SC(=Nc3ccc(C)c(Cl)c3)NC2=O)ccc1O`: the inhibition was 3.3% (inactive).

Take `CC(C)CSc1nc2c(c(=O)[nH]c(=O)n2C)n1CC(O)COc1cccc2ccccc12` (stereo unspecified): the inhibition is -2.5% (inactive).

Consider `CCOc1ccccc1NC(=O)C1C2C=CC(O2)C1C(=O)O` (stereo unspecified), for which the inhibition is -14.3% (inactive).

Take `CCc1ccc(O)c(N=Cc2cc(Br)cc(Br)c2O)c1`: the inhibition is 1.5% (inactive).

As to `CCn1cc(C(=O)NC2CCCC2)c(=O)c2cc(S(=O)(=O)N3CCOCC3)ccc21`, the inhibition was 3.9% (inactive).

Take `O=C1OCCC1Sc1nc2ccccc2[nH]1` (stereo unspecified): the inhibition was -11% (inactive).

For `CC(=O)c1ccc(NC2=C(Cl)C(=O)c3ccccc3C2=O)cc1`, the inhibition is -8.2% (inactive).

As to `Cc1ccc(-n2nc(-c3ccccc3)c3c2C(=O)C=CC3=O)cc1`, the inhibition was 38.9% (inactive).

Turning to `Cc1ccc(C)c(S(=O)(=O)NCc2cccnc2)c1`, the inhibition was -4.3% (inactive).

On to `Cc1cc(N2C(=O)NC(=O)/C(=C\c3ccco3)C2=O)ccc1Br`, for which the inhibition was 42.1% (inactive).

Take `CCOC(=O)C1(C)NC(c2cc(OC)c(OC)c(OC)c2)C2C(=O)N(CC)C(=O)C21` (stereo unspecified): the inhibition was 4.9% (inactive).

`Clc1ccc(-c2ccc(/C=C\c3nc4ccccc4o3)o2)cc1`: the inhibition was 4.5% (inactive).

In the case of `O=C(NN=C(C1CC1)C1CC1)c1cc2ccccc2cc1O`, the inhibition was 1.9% (inactive).

Take `O=[N+]([O-])c1cccc2c1NC(c1ccc(F)cc1)C1CC=CC21` (stereo unspecified): the inhibition is -0.5% (inactive).

With `O=C1NC(=S)N(c2ccc(F)cc2)C(=O)/C1=C/c1ccc(F)cc1`, the inhibition is -0.1% (inactive).

Take `CCCC1=NN2C(=N)/C(=C/c3cc(OC)ccc3OC)C(=O)N=C2S1`: the inhibition was 1.4% (inactive).

For the compound `O=C(Nc1ccccc1Cl)c1cccc(NC(=O)C(F)(F)F)c1`, the inhibition is 98.8% (active).

`CC(C)Cc1cc(C(=O)NCCN2CCOCC2)no1`: the inhibition was -10.2% (inactive).

For the compound `CCOc1ccc2nc(SC3CC(=O)N(c4ccccc4C)C3=O)sc2c1` (stereo unspecified), the inhibition was 0.7% (inactive).

With `COC(CNS(=O)(=O)c1ccc(Cl)cc1)c1ccccc1` (stereo unspecified), the inhibition is -0.6% (inactive).

On to `N#Cc1ccc2c(c1)nc1c3cccc4cccc(c(=O)n21)c43`, for which the inhibition is 66.7% (active).

For `CCCOc1ccc(C2/C(=C(/O)c3ccccc3)C(=O)C(=O)N2CCCN(C)C)cc1OC` (stereo unspecified), the inhibition is -0.5% (inactive).

On to `O=C(c1ncc[nH]1)c1ccccc1C(=O)N1CCOCC1`, for which the inhibition was 1.3% (inactive).

As to `Cc1ccc(C(=O)O)cc1-n1c(C)ccc1C`, the inhibition is 59% (active).

Consider `O=C(O)CCCCCN1C(=O)/C(=C2/C(=O)N(CC(=O)O)c3ccccc32)SC1=S`, for which the inhibition is 1% (inactive).

As to `FC(F)(F)c1ccc2nnc(-c3cccc(Cl)c3Cl)n2c1`, the inhibition was 5.1% (inactive).

Turning to `CCOCCOC(=O)c1ccc(NC(=O)/C=C/c2ccc(OC)c(Br)c2)cc1`, the inhibition is 2.5% (inactive).

With `O=C1NC(=O)N(c2ccccc2F)C(=O)/C1=C/c1ccc(OCc2cccc(C(=O)O)c2)cc1`, the inhibition was 0.8% (inactive).

For `O=C1C=C/C(=N\S(=O)(=O)c2ccc(Cl)c([N+](=O)[O-])c2)c2ccccc21`, the inhibition was 57.6% (active).

Regarding `CN1C(=O)NC(=O)/C(=C/c2ccc(-c3ccc(Cl)cc3Cl)o2)C1=O`, the inhibition is 66.9% (active).

Consider `O=C1NN(c2ccccc2)C(=O)/C1=C/c1ccc(-c2cccc([N+](=O)[O-])c2)o1`, for which the inhibition was 6.9% (inactive).

For `Cc1ccc2c(c1)C1C=CCC1C(C(=O)O)N2` (stereo unspecified), the inhibition was 40.3% (inactive).

For the compound `Oc1c(Br)cc(Br)cc1C=Nc1ccc(Br)c2cccnc12`, the inhibition was 52.9% (active).

For the compound `Cc1ccnc(NS(=O)(=O)c2ccc(NC(=O)c3cccc(I)c3)cc2)n1`, the inhibition is 1.1% (inactive).

As to `O=C(O)c1cccc2c1NC(c1ccc([N+](=O)[O-])cc1)C1CC=CC21` (stereo unspecified), the inhibition is 71.1% (active).

Consider `COc1ccc(/C=C2\SC(=O)N(CC(=O)Nc3ccc(C)cc3C)C2=O)cc1`, for which the inhibition was -0.5% (inactive).

Take `COC(=O)c1ccc(-c2ccc(/C=N\Nc3ccc([N+](=O)[O-])cn3)o2)cc1`: the inhibition was 5.2% (inactive).

Take `O=C(Cn1c(NCCCO)nc2ccccc21)c1ccco1`: the inhibition is -11.1% (inactive).

Regarding `CCOc1ccc(NC(=O)CSc2nc3ccc(OC)cc3[nH]2)cc1`, the inhibition was -0.2% (inactive).

(Values after PubChem BioAssay AID425 (Sanford-Burnham Center for Chemical Genomics, 2006).)
